Inconclusive results are not listed. Active and inactive are the calls of the source. The call rests on the fitted dose curve; in most records, active means well fitted inhibition curve with a large enough effect; inconclusive means small, poorly fitted or top-dose-only effect; inactive means no such curve, though single readings can be large or run the other way.
Assay: qHTS for Inhibitors of the Aldehyde Dehydrogenase Family (ALDH1A2, ALDH1A3, ALDH2, ALDH3A1) (AID 2061307); further: nearly all actives have a fitted effect of over 50% in size; on Potency: test system not described further here
Details: ALDH inhibition qHTS; series mostly up to 50.3 µM; activity change, negative = inhibition: at the top concentration
On the % scale 0 is the no-effect control and ±100 the full control effect; potency means the concentration at half of the fitted maximal effect.

Activity change, negative = inhibition, inactive:
NCC(=O)Nc1cc(-c2nn3c(=O)cc(N4CCNCC4)nc3s2)ccn1 5.66%
CCc1cccc(C)c1Nc1c(-c2ccc(N(C)C)cc2)nc2ncccn12 -28.1%
c1ccc(CCN(Cc2ccccc2)C2CCN(Cc3ccc4c(c3)OCCO4)CC2)cc1 20.9%
O=C(NCCN1CCN(c2cccc(Cl)c2)CC1)Nc1ccccc1C(F)(F)F -60.6% [at 34.4 µM]
COc1ccc(-n2c(C)c(C(=O)c3ccccc3)c3cc(O)ccc32)cc1 3.6% [at 34.4 µM]
COc1ccc(OC)c(NC(=O)c2cccc(Nc3ncccn3)c2)c1 0.0532% [at 34.4 µM]
O=C1Cc2cc(S(=O)(=O)N3CCN(c4ccc(C(=O)O)cc4)CC3)ccc2N1 -15.4%
CCc1cccc(CC)c1-n1c(C)c(C(=O)NC2CC2)cc(-c2nc(-c3ccc(Cl)cc3)cs2)c1=O -11.7%
c1ccc(CN2CCN(c3nccc(-c4ccncc4)n3)CC2)nc1 -59.1% [at 34.4 µM]
COC(=O)c1ccc(NC(=O)CN(c2cccc(C(F)(F)F)c2)S(C)(=O)=O)cc1 -6.97%
COc1ccc2c(c1)CCNC2Cc1ccc(OC)c(O)c1 (centres undefined) -18.8%
COc1ccc(C2CC(=O)Nc3nc(N4CCCCC4)sc32)c(OC)c1 (centres undefined) -5.83%
NC(=O)c1ccc(NC(=O)c2cnn(-c3ccccc3)n2)cc1 -44.7% [at 34.4 µM]
Oc1ccc(N2CCN(Cc3ccc(OCCCN4CCCCC4)cc3)CC2)cc1 -1.76%
COC(=O)c1ccc(S(=O)(=O)N2CCC(c3nc4ccccc4s3)CC2)cc1 -5.6%
COc1ccc(/C=C/c2onc(C)c2S(=O)(=O)N2CCC(C(=O)N3CCc4ccccc4C3)CC2)cc1 -15%
CC(=O)Nc1ccc(NC(=O)c2cc(=O)c3ccccc3o2)cc1 4.53% [at 34.4 µM]

Potency, active:
CNc1nc2c(s1)C(c1ccccc1Cl)CC(=O)N2 (centres undefined) 11.3 µM
Cc1ccc(-c2ccccc2)n1-c1ccccc1C(=O)O 15.9 µM
O=C(Nc1ccccc1F)c1nc(S(=O)(=O)Cc2ccccc2F)ncc1Cl 3.16 µM
CCN(CC)S(=O)(=O)c1cccc(NC(=O)CNc2cccc(S(=O)(=O)N3CCOCC3)c2)c1 10 µM
CCN1C(=O)c2ccccc2S(=O)c2ccc(C(=O)NCc3cccc(-c4ccccc4)c3)cc21 (centres undefined) 22.5 µM
COc1cc(O)c(C(CC(=O)N2CC(C)CC(C)C2)c2ccc(NC(C)=O)cc2)c(OC)c1 (centres undefined) 31.6 µM
Cc1ccc2nc(Nc3ccc(C(=O)O)cc3)[nH]c2c1 12 µM
